DT40 TDP1 no CPT – qHTS for Inhibitors of human tyrosyl-DNA phosphodiesterase 1 (TDP1): qHTS in cells in absence of CPT; DT40 Tdp1-/- hTDP1 cells, no CPT, ATP luminescence, 48 h; Potency, µM (titrated, usually from 46.2 µM), actives largely listed as inhibitors; 15% of 420,000 active; AID 686978, 2013; also: nearly all actives have a fitted effect of over 55% in size
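Growth kinetics read by CellTiter-Glo luminescence after ≥48 hr at 37 °C. Cells: DT40 Tdp1-/- stably carrying human TDP1, 400 per well, compound exposure in the absence of CPT (DMSO vehicle).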
ATXN2 expr inh – inhibitors of ATXN2 expression; HEK-293 ATXN2-luciferase reporter, luminescence, 24 h; Potency, µM (top dose mostly 57 µM), actives largely listed as inhibitors; 0.72% of 360,000 active; also: nearly all actives have a fitted effect of over 55% in size
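ATXN2-luciferase reporter cells (luciferase flanked by upstream and downstream ATXN2 gene portions) were treated 24 h at 37 °C with compounds at up to 57 uM. SteadyGlo luminescence gave expression; GF-AFC fluorescence gave viability.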
HepG2 tox – counter-screen for TGF-b inhibitors: cytotoxicity in HepG2 cells. HepG2 CAGA-GFP viability, ATP luminescence, 18 h. 0.76% of 410,000 active. Potency, µM (series often up to 46.1 µM), actives largely listed as cytotoxic
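CellTiter-Glo luminescence gave cytotoxicity after 18 hours at 37 degrees C. The cells were HepG2 CAGA-GFP in 1% FBS DMEM, stimulated with 500 pg/mL TGF-beta after compound addition. %Activity was normalised to no-cell wells (complete cell-killing) and DMSO (no toxicity), and curves were fitted and classified.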
TDP1 cell CPT – DT40-hTDP1 cell growth loss with CPT; 12% of 420,000 active; Potency, µM (titrated, usually from 46.2 µM), usual class: inhibitors; chicken DT40 Tdp1-/-;hTDP1 cells + 20 nM CPT, ATP luminescence, 48 h; also: nearly all actives have a fitted effect of over 55% in size
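Chicken DT40 Tdp1-/- cells complemented with human TDP1, 400 cells/well, exposed to compounds plus 20 nM camptothecin for at least 48 h at 37 C; viability read as ATP content by CellTiter-Glo luminescence.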
TGFb inhibitor – TGF-b pathway inhibition; AID 588855; Potency, µM (highest dose often 46.1 µM), usual class: inhibitors; 1.2% of 410,000 active; HepG2 CAGA-GFP TGF-b/SMAD3 reporter, GFP fluorescence, 18 h; TGF-beta stimulated, 500 pg/mL final; also: nearly all actives have a fitted effect of over 65% in size
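HEPG2 CAGA-GFP reporter cells (1000/well, DMEM with 1% FBS) received compounds, then recombinant TGF-beta at 500 pg/mL final for 18 hours at 37 degrees C. Per-cell GFP summed per well was normalised to unstimulated and stimulated DMSO controls before curve fitting.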
S2 tox – reduces viability in counter-screen for ATXN expression inhibitors | Potency, µM (highest dose often 56.7 µM), actives largely listed as cytotoxic | S2 cells (HEK-293 line with an ATXN2-luciferase reporter) viability, CellTiter-Fluor protease fluorescence, 24 h | AID 651635 | 0.49% of 400,000 active; also: nearly all actives have a fitted effect of over 40% in size
Hits are given with their value; [ ] = another dose, or the depositor's remark. Most compounds without a hit are left out; they make up all but 17% or so of the library. Calls follow the shape of the dose curve; as a rule, active = well fitted curve in the direction sought with a large enough effect; inconclusive = small, poorly fitted or top-dose-only effect, or another doubt; inactive = no such curve, though single readings can be large; an effect the other way counts as inactive or inconclusive.

Screening CC1(C)Cc2ccccc2C2CC(O)C(=O)N21 (stereo not given) returned DT40 TDP1 no CPT inconclusive, ATXN2 expr inh inactive, HepG2 tox inactive, TDP1 cell CPT 15µM, TGFb inhibitor inactive and S2 tox inactive.
COc1cc(/C=C/C(=O)c2cccc([N+](=O)[O-])c2)cc(OC)c1OC was read as DT40 TDP1 no CPT 5.17µM, ATXN2 expr inh inactive, HepG2 tox inactive, TDP1 cell CPT 5.8µM, TGFb inhibitor inconclusive and S2 tox inconclusive.
Screening CN(c1ccccc1)S(=O)(=O)c1cccc(NC(=O)C2CC(=O)N(Cc3ccccc3)C2)c1 (stereo not given) returned DT40 TDP1 no CPT 20.6µM, HepG2 tox inactive, TDP1 cell CPT 16.4µM, TGFb inhibitor inconclusive and S2 tox inconclusive.
COc1cccc(C(=O)Nc2ccc(F)cc2F)c1 was read as DT40 TDP1 no CPT inactive, ATXN2 expr inh inactive, HepG2 tox inactive, TDP1 cell CPT inactive, TGFb inhibitor inactive and S2 tox inactive.
`COc1ccc(Cl)cc1NS(=O)(=O)c1cccc2cccnc12` gave DT40 TDP1 no CPT inconclusive, ATXN2 expr inh inactive, HepG2 tox inactive, TDP1 cell CPT inconclusive, TGFb inhibitor inactive and S2 tox inactive.
`CCCOC(=O)c1ccccc1O` gave DT40 TDP1 no CPT inactive and TDP1 cell CPT inactive.
Screening CCCCCCSc1ccc([C@@H]2[C@H]3C(=O)N(CC)C(=O)[C@H]3[C@]3(C(=O)OC)CCCCN23)cc1OC returned DT40 TDP1 no CPT inconclusive, ATXN2 expr inh inactive, HepG2 tox inactive, TDP1 cell CPT 21µM, TGFb inhibitor inactive and S2 tox inconclusive.
`O=C1c2ccccc2S(=O)N1c1cccc(F)c1` (stereo not given) gave DT40 TDP1 no CPT inactive, ATXN2 expr inh inactive, HepG2 tox inactive, TDP1 cell CPT inactive, TGFb inhibitor inactive and S2 tox inactive.
`O=C(NCc1ccccc1Cl)C(=O)NCC(c1ccco1)S(=O)(=O)c1cccs1` (stereo not given) gave DT40 TDP1 no CPT 16µM, HepG2 tox inactive, TDP1 cell CPT inconclusive and TGFb inhibitor inactive.
Screening CN(Cc1cnccn1)Cc1nc(Cc2cccc(F)c2)no1 returned DT40 TDP1 no CPT inactive, ATXN2 expr inh inactive, HepG2 tox inactive, TDP1 cell CPT inactive, TGFb inhibitor inactive and S2 tox inactive.
`CNc1nc(Nc2ccc(C)c(Cl)c2)c2cnn(C)c2n1` gave DT40 TDP1 no CPT 14.6µM, ATXN2 expr inh inactive, HepG2 tox inactive, TDP1 cell CPT 23.1µM, TGFb inhibitor inactive and S2 tox inactive.
For CCCCn1c(N)c(N(CCOC)C(=O)CSc2nnc(-c3ccc(F)cc3)n2N)c(=O)[nH]c1=O the results were DT40 TDP1 no CPT inactive, ATXN2 expr inh inactive, HepG2 tox inactive, TDP1 cell CPT inactive, TGFb inhibitor inactive and S2 tox inconclusive.
For Cc1cccc(Nc2c(O)nc[nH]c2=O)c1 the results were DT40 TDP1 no CPT inactive, ATXN2 expr inh inactive, HepG2 tox inactive, TDP1 cell CPT inactive, TGFb inhibitor inactive and S2 tox inactive.
O=C(NCc1ccco1)C1CCN(c2ccc(S(=O)(=O)N3CCOCC3)cc2[N+](=O)[O-])CC1 was read as DT40 TDP1 no CPT 23.1µM, ATXN2 expr inh inactive, HepG2 tox inactive, TDP1 cell CPT inconclusive, TGFb inhibitor inactive and S2 tox inactive.
For COc1ccc(NC(=S)N(CCCN2CCCC(C)C2)Cc2cccs2)cc1 (stereo not given) the results were DT40 TDP1 no CPT 29µM, ATXN2 expr inh inactive, HepG2 tox inactive, TDP1 cell CPT inconclusive, TGFb inhibitor inactive and S2 tox inactive.
`CCc1ccnc(NC(=O)NS(=O)(=O)c2ccc(C)cc2)c1` gave DT40 TDP1 no CPT inactive, ATXN2 expr inh inactive, HepG2 tox inactive, TDP1 cell CPT inactive, TGFb inhibitor inactive and S2 tox inactive.
For COc1ccc(OC)c(NC(=O)N2c3ccccc3Sc3ccccc32)c1 the results were DT40 TDP1 no CPT inconclusive, ATXN2 expr inh inactive, HepG2 tox inactive, TDP1 cell CPT 18µM, TGFb inhibitor inconclusive and S2 tox inactive.
Screening COC(=O)c1cccc(OCCCN2CCC(C(O)(c3ccccc3)c3ccccc3)CC2)c1 returned DT40 TDP1 no CPT inconclusive, ATXN2 expr inh inactive and TDP1 cell CPT inconclusive.
`O=C(Cc1ccccc1)NN1C(=O)C2C(C1=O)C1C=CC2C12CC2` (stereo not given) gave DT40 TDP1 no CPT inactive, ATXN2 expr inh inactive, HepG2 tox inactive, TDP1 cell CPT inactive, TGFb inhibitor inactive and S2 tox inactive.
CCOC(=O)C1=C(N)Oc2ccc3ccccc3c2C1c1cccnc1 (stereo not given) was read as DT40 TDP1 no CPT inconclusive, ATXN2 expr inh inactive, HepG2 tox inactive, TDP1 cell CPT inactive, TGFb inhibitor inconclusive and S2 tox inactive.
For CC1(Cc2ccccc2OC(F)(F)F)C(=O)Nc2ccc(-c3ccsc3)cc21 (stereo not given) the results were DT40 TDP1 no CPT 18µM, ATXN2 expr inh inactive, HepG2 tox inactive, TDP1 cell CPT inconclusive and TGFb inhibitor inconclusive.
For COC(=O)CC1=C(C(=O)OC)[C@@H](c2ccccc2[N+](=O)[O-])C(C#N)=C(N)O1 the results were DT40 TDP1 no CPT inactive, ATXN2 expr inh inactive, HepG2 tox inactive, TDP1 cell CPT inactive, TGFb inhibitor inactive and S2 tox inconclusive.
CCCN(CCC)S(=O)(=O)c1ccc(C(=O)N2CCn3c4c(c5cc(C)ccc53)CCCC42)cc1 (stereo not given) was read as DT40 TDP1 no CPT inconclusive, ATXN2 expr inh inactive, HepG2 tox inactive, TDP1 cell CPT 16µM, TGFb inhibitor inactive and S2 tox inactive.
Screening Cc1cc(C(=O)N2C(C)CCCC2C)no1 (stereo not given) returned DT40 TDP1 no CPT inactive, ATXN2 expr inh inactive, HepG2 tox inactive, TDP1 cell CPT inactive, TGFb inhibitor inactive and S2 tox inactive.
`CCN1C(=O)[C@@H]2[C@@H](c3ccc(SC4CCCCC4)cc3)N3CCCC[C@@]3(C(=O)OC)[C@@H]2C1=O` gave DT40 TDP1 no CPT inconclusive, ATXN2 expr inh inactive, HepG2 tox inactive, TDP1 cell CPT inconclusive, TGFb inhibitor inconclusive and S2 tox inactive.
`COc1ccc(NC(=O)c2ccc(S(=O)(=O)N(C)c3ccccc3)cc2)cc1S(=O)(=O)N1CCOCC1` gave DT40 TDP1 no CPT 14.6µM, HepG2 tox inactive, TDP1 cell CPT 23.1µM, TGFb inhibitor inactive and S2 tox inconclusive.
Screening CCc1ccc(NC(=O)C2CCN(c3ncnc4c3nc3n4CCCCC3)CC2)cc1 returned DT40 TDP1 no CPT inconclusive, ATXN2 expr inh inactive, HepG2 tox inactive, TDP1 cell CPT inconclusive, TGFb inhibitor inactive and S2 tox inactive.
COc1ccc(C(=O)N/N=C/c2ccc(OC)c(CN3CCN(c4ccc(F)cc4)CC3)c2)cc1 was read as DT40 TDP1 no CPT inconclusive, ATXN2 expr inh inactive, HepG2 tox inactive, TDP1 cell CPT inconclusive, TGFb inhibitor inactive and S2 tox inactive.
O=C(Cn1c(=O)n(Cc2ccco2)c(=O)c2c3c(sc21)CCCCC3)Nc1ccccc1 was read as DT40 TDP1 no CPT inconclusive, ATXN2 expr inh inactive, HepG2 tox inactive, TDP1 cell CPT inactive, TGFb inhibitor inconclusive and S2 tox inactive.

Screening data (PubChem)
